Rows were chosen to be rich in hits. Some 0.98% of all compounds tested hit in one or more screens of this group.
C-LANA FP: inhibitors of KSHV LANA C-terminal domain DNA binding | inhibition, % at 9 µM | 340,000 compounds, 0.078% hits | MBP-C-LANA/FAM-LBS DNA binding, fluorescence polarization | AID 504423;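 active = highest replicate inhibition at or above 60% at 9 µM, even if other replicates fall short; inactive = all replicates below 60% inhibition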;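 also: 0% = neutral control wells and 100% = 4 µM acridine orange control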
LANA-H2A inh: blocks KSHV LANA binding to histone H2A/H2B; cell-free LANA-H2A/H2B peptide, fluorescence polarization; inhibition, % (no concentration beside the values); 320,000 compounds, 0.6% hits; AID 2629; in the data active = inhibition mostly above about 10%, no sharp cut-off; inactive = mostly below about 6.7%
RTF Ca sens act: cardiac RTF calcium sensitization; 340,000 compounds, 0.24% hits; AID 493008; activation, % at 7.2 µM; P19429+P45379; IANBD-labeled TnC RTF fluorescence at EC20 calcium; 0% EC20 calcium, 100% full calcium;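 active = activation above the mean over all tested compounds plus 3 SD, cut at about 30% in these data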;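 also: rise in fluorescence read as greater calcium sensitivity of cardiac thin filaments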
RTF Ca sens inh: cardiac RTF calcium desensitization; P19429+P45379; IANBD-labeled cardiac RTF, Ca2+ fluorescence; inhibition, % at 7.15 µM; 340,000 compounds, 0.12% hits; AID 493244;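 active = inhibition above the mean inhibition of all tested compounds plus 3 SD, cut at about 17% in these data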;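 also: assay run at fixed EC70 calcium of 1.6 mM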
Keap1 Nrf2 FP: Keap1-Nrf2 (human) interaction inhibition; inhibition, % at 9.4 µM; Q14145; AID 504523; 340,000 compounds, 0.15% hits; Keap1 Kelch-Nrf2 peptide fluorescence polarization, 1536-well; in the data active = inhibition above about 12%;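 also: human Keap1 Kelch domain with fluorescein labeled Nrf2 9mer peptide probe; 0% = neutral control wells and 100% = peptide positive control; higher means more block of Keap1 binding to Nrf2 peptide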
Target sequence (Q14145 whole entry, looked up, the tested form may be a part): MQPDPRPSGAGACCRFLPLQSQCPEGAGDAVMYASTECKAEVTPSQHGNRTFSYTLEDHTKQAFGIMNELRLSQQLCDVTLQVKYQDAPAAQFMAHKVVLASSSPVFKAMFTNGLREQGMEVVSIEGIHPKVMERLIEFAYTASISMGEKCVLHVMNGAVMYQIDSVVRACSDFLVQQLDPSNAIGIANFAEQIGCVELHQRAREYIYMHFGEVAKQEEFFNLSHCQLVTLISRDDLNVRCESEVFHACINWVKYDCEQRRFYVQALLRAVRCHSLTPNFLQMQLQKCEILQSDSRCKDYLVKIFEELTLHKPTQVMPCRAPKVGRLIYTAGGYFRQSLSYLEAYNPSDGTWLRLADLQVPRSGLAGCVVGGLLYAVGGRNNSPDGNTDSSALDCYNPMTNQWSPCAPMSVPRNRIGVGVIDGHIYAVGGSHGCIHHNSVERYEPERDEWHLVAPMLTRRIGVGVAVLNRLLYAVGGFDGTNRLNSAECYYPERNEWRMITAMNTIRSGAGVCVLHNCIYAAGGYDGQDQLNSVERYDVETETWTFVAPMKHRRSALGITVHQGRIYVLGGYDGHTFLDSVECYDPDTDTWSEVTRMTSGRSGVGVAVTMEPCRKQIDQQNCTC
* marks the source's active call; other numbers are inactive results; i = inactive; / = no result shown; + = active, no number; ! = a repeat was not active.

SMILES	C-LANA FP	LANA-H2A inh	RTF Ca sens act	RTF Ca sens inh	Keap1 Nrf2 FP
O=C(N/N=C/c1cccs1)C(=O)N1CCCC1	0	15*	2	-4	-1
Cc1ccc(SCc2nc(N)nc(Nc3ccccc3C)n2)c(C)c1	-2	64*	-6	-6	-1
CCc1ccc(C(c2ccc(CC)cc2)C(Cl)Cl)cc1	0	24*	-3	1	-6
Cc1ccc(/C=C2\CCC3=C2OC(N)=C(C#N)C3c2ccc(C)cc2)cc1 (configuration not stated)	0	-3	84*	-100	-7
COC(=O)c1[nH]c(=O)c2ccccc2c1O	0	23*	1	-7	3
CSc1ncc(C(=O)Nc2ccc(C(C)=O)cc2)c(C)n1	3	1	1	-7	-2
CC(CCN1CCN(CCO)CC1)c1ccccc1 (configuration not stated)	1	2	1	-6	-2
CN(C(=O)CSc1nc2ccccc2c(=O)n1C)C1CCS(=O)(=O)C1 (configuration not stated)	1	20*	-2	-6	0
CC(SC1=Nc2ccccc2C2CC=NN12)C(=O)NC1(C#N)CCCCC1 (configuration not stated)	-2	-4	-5	-2	-5
COc1ccc(F)cc1S(=O)(=O)NC1CCCC1	2	82*	-4	3	-2
CCCCn1c(N)c(N(CCOC)C(=O)CSCc2cccc(C)c2)c(=O)[nH]c1=O	/	3	9	-26	/
COc1ccc(C(=O)OCC(=O)Nc2c(C)n(C)n(-c3ccccc3)c2=O)cc1	-1	5	0	-1	-1
CN(Cc1ccccc1)C(=O)c1[nH]cnc1C(=O)Nc1nccs1	7	2	-2	-4	1
COc1ccc(NC2CCCN(C(=O)CCN3Cc4ccccc4C3=O)C2)cc1 (configuration not stated)	0	21*	1	-3	5
Cc1nonc1OCCN1CCN(c2ccccc2[N+](=O)[O-])CC1	-2	23*	-3	-13	-1
COc1ccc(Cl)cc1-c1nc(SCC(=O)NC2CCCC2)n[nH]1	1	-3	-4	8	-5
COc1ccccc1CN1CC(C(=O)NCc2cc(F)ccc2C)CCC1=O (configuration not stated)	0	/	-2	-10	3
CC(=O)Nc1cccc(Cl)c1C(=O)O	-1	0	1	-5	3
CC(C)(C)C1(C)OC(=O)C(=Cc2ccc(OCC(=O)Nc3ccccc3)cc2)C(=O)O1 (configuration not stated)	1	25*	0	11	-11
CC1CCC(NC(=O)CCNC(=O)c2ccc(Br)cc2)CC1 (configuration not stated)	-13	-3	-3	7	0
COCCn1c(SCC(=O)N2CCCCC2)nc2c(c1=O)SC(C)C2 (configuration not stated)	-2	-6	-6	-3	-2
CCCCCCc1cc2cc(-c3nnc(-c4ccccc4OC)o3)c(=O)oc2cc1O	-1	10*	-1	-11	-9
CCCC(C)c1nnc(NC(=O)CS(=O)(=O)Cc2ccccc2)s1 (configuration not stated)	1	30*	7	6	-1
S=c1[nH]nc(-c2cc(-c3ccccc3)n[nH]2)n1/N=C/C=C/c1ccco1	/	0	/	/	/
CN(C)c1nc(N(C)C)nc(N(C)C)n1	0	19*!	5	10	6
SMILES	C-LANA FP	LANA-H2A inh	RTF Ca sens act	RTF Ca sens inh	Keap1 Nrf2 FP
C=CCn1c(SCc2c(C)noc2C)nc2sc(C)c(C)c2c1=O	0	56*	8	-1	-6
COC(=O)c1ccc(C)c(-n2c(=O)n(Cc3ccccc3)c(=O)c3[nH]cnc32)c1	-1	7	5	-6	-4
COCCCn1c(SCC(=O)Nc2ccc(NC(=O)c3ccco3)c(OC)c2)nc2ccccc2c1=O	0	28*	-2	10	-5
CN(C(=O)c1ccccc1C(=O)OCC(=O)c1ccc(F)cc1)c1ccccc1	-1	-2	-2	3	0
O=c1nc(SCc2cccc(C(F)(F)F)c2)nc2ccccn12	-3	17*	0	-8	-3
COc1cccc(/C=C/C(=O)NCc2cn3cc(Cl)ccc3n2)c1	77*	-2	-4	-5	3
CCOC(=O)c1cnc2ccccc2c1NCc1ccco1	0	-14	0	2	-4
O=C1/C(=C/c2cccs2)CCC/C1=C\c1cccs1	0	-4	2	-22	-2
COc1cccc(N2CC(NC(=O)C(=O)c3c[nH]c4ccccc34)CC2=O)c1 (configuration not stated)	-2	1	-4	-6	0
O=C(NCc1ccco1)c1cccc2c1C(=O)c1ccc(N3CCC(Cc4ccccc4)CC3)cc1S2(=O)=O	10	-1	117*	-197	-3
CCOC(=O)c1c(CSc2ccccc2)n(C)c2ccc(O)c(CN3CCOCC3)c12	-1	18*	1	-8	-3
Cn1c(N)c(C(=O)CSc2nn(-c3ccccc3)c(=S)s2)c(=O)n(C)c1=O	-2	/	-7	1	-3
CCN(CCn1cccn1)C(=O)c1ccc(OC2CCN(C(=O)COC)CC2)cc1	0	1	2	-4	-3
O=C(NCCc1ccccc1)c1cnc2n(c1=O)CCS2	0	13*	8	0	-6
COc1ccccc1N1C(=O)C2C(C(=O)c3ccccc3)=NN(c3ccc(C)cc3)C2C1=O (configuration not stated)	/	1	/	/	/
COc1ccc(C2=NN3C(=O)c4c(ccc(OC)c4OC)C3C2)cc1 (configuration not stated)	1	38*	-5	7	-3
Cc1ccc(S(=O)(=O)CCC(=O)OCC(=O)NC2CCS(=O)(=O)C2)cc1 (configuration not stated)	-1	25*	4	-2	-2
CCOC(=O)c1c(S(=O)(=O)NCCCc2ccco2)c(C)n(C)c1C	1	1	6	-5	-9
O=C(CCNC(=O)c1ccc([N+](=O)[O-])cc1)Nc1cccc(S(=O)(=O)N2CCCCCC2)c1	1	12*	0	-3	-6
O=C(O)CC1S/C(=N/N=C/c2ccccn2)NC1=O (configuration not stated)	1	24*	0	-8	-4
O=c1oc2c3c4c(cc2c(C(F)(F)F)c1CCN1CCOCC1)CCCN4CCC3	6	6	70*	-68	0
COc1cc(NC(=S)N2CCN(C)CC2)cc(OC)c1	2	9.7*	-6	-4	1
CC(CNC(=O)CCC(=O)N1CCOc2ccc(Cl)cc21)c1ccccc1 (configuration not stated)	-1	3	0	-3	-4
O=C(Cc1cccs1)N1CCN(S(=O)(=O)c2cc(Cl)ccc2Cl)CC1	-1	1	51*	-3	-2
